# Source: PubChem BioAssay AID1508601 (ICCB-Longwood Screening Facility, Harvard Medical School, 2020)
# “And” between values parts separate entries of the source, which are not always exact repeats. Identical values can stand only once. Out of some 5,700 compounds screened, about 85 (1%) were called active. No stated cut-off is given here; in the data, active means p53-positive nuclei above about 36% (passing the limit was not always enough); inactive means the rest. For the sample, actives were picked, then their nearest neighbours and some compounds at random.
# Legend:
# [1] = p53 stabilisation in HPV-positive human cells, imaging, p53-positive nuclei imaging, 24 h, 48 h (AID 1508601); conditions: 24/48 h
# [2] = molecular target: Cellular tumor antigen p53 (Homo sapiens) (UniProt P04637); test: as above; conditions: 24/48 h, stronger effect = higher value
# Sequence of Cellular tumor antigen p53 (Homo sapiens) (P04637 whole entry, looked up): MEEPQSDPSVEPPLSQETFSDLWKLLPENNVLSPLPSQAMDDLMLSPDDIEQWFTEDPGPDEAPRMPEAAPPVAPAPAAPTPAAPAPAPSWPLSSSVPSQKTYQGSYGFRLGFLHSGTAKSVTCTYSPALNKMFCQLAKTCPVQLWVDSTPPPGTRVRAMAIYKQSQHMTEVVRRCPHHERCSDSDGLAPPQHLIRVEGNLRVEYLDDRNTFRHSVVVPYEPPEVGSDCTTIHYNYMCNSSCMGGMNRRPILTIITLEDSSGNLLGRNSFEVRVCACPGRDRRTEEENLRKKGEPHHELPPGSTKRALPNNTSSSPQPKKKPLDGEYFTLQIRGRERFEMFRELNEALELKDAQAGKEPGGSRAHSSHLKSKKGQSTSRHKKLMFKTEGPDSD
# [3] = measured here: cell number at 24 h, Library stock concentration: 80 uM
# [4] = measured here: cell number at 24 h, Library stock concentration: 400 uM
# [5] = measured here: cell number at 24 h, Library stock concentration: 2 mM
# [6] = measured here: cell number at 24 h, Library stock concentration: 10 mM
# [7] = measured here: cell number at 48 h, Library stock concentration: 80 uM
# [8] = measured here: cell number at 48 h, Library stock concentration: 400 uM
# [9] = measured here: cell number at 48 h, Library stock concentration: 2 mM
# [10] = measured here: cell number at 48 h, Library stock concentration: 10 mM
# [11] = Library stock concentration: 80 uM
# [12] = Library stock concentration: 400 uM
# [13] = Library stock concentration: 2 mM
# [14] = Library stock concentration: 10 mM
# [15] = measured here: p53 positive nuclei at 24 h, Library stock concentration: 80 uM
# [16] = measured here: p53 positive nuclei at 24 h, Library stock concentration: 400 uM
# [17] = measured here: p53 positive nuclei at 24 h, Library stock concentration: 2 mM
# [18] = measured here: p53 positive nuclei at 24 h, Library stock concentration: 10 mM
# [19] = measured here: cell number at 24 h, Library stock concentration: 3.33 mM
# [20] = measured here: cell number at 48 h, Library stock concentration: 3.33 mM
# [21] = Library stock concentration: 3.33 mM
# [22] = measured here: p53 positive nuclei at 24 h, Library stock concentration: 3.33 mM
smiles,measurement,setting,value
C#C[C@]1(O)CC[C@@H]2[C@@H]3CCc4cc(O)ccc4[C@@H]3CC[C@@]21C,"nuclei count, normalised",[1]; [3],97.1%
same,"nuclei count, normalised",[1]; [4],108%
same,"nuclei count, normalised",[1]; [5],101%
same,"nuclei count, normalised",[1]; [6],72.9%
same,"nuclei count, normalised",[1]; [7],108%
same,"nuclei count, normalised",[1]; [8],108%
same,"nuclei count, normalised",[1]; [9],102%
same,"nuclei count, normalised",[1]; [10],30.5%
same,"p53-positive nuclei, normalised",[2]; [11],0.0565% (inactive)
same,"p53-positive nuclei, normalised",[2]; [12],0.0172% (inactive)
same,"p53-positive nuclei, normalised",[2]; [13],0.0704% (inactive)
same,"p53-positive nuclei, normalised",[2]; [14],76.1% (inactive)
same,"p53-positive nuclei, normalised",[2]; [15],-0.0527%
same,"p53-positive nuclei, normalised",[2]; [16],0.068%
same,"p53-positive nuclei, normalised",[2]; [17],0.0711%
same,"p53-positive nuclei, normalised",[2]; [18],6.02%
C#C[C@@]1(O)CC[C@H]2[C@@H]3CCc4cc(O)ccc4[C@@H]3CC[C@@]21C,"nuclei count, normalised",[1]; [19],80.8%
same,"nuclei count, normalised",[1]; [20],66.7%
same,"p53-positive nuclei, normalised",[2]; [21],15.7% (inactive)
same,"p53-positive nuclei, normalised",[2]; [22],2.17%
C#CCOc1ccc2c(c1)c(-c1ccc(C(C)C)cc1)nc(=O)n2C(C)C,"nuclei count, normalised","[1]; measured here: cell number at 24 h, Library stock concentration: 46 uM",104%
same,"nuclei count, normalised","[1]; measured here: cell number at 24 h, Library stock concentration: 278 uM",110%
same,"nuclei count, normalised","[1]; measured here: cell number at 24 h, Library stock concentration: 1.67 mM",104%
same,"nuclei count, normalised",[1]; [6],112%
same,"nuclei count, normalised","[1]; measured here: cell number at 48 h, Library stock concentration: 46 uM",101%
same,"nuclei count, normalised","[1]; measured here: cell number at 48 h, Library stock concentration: 278 uM",101%
same,"nuclei count, normalised","[1]; measured here: cell number at 48 h, Library stock concentration: 1.67 mM",97.6%
same,"nuclei count, normalised",[1]; [10],101%
same,"p53-positive nuclei, normalised",[2]; Library stock concentration: 46 uM,-0.166% (inactive)
same,"p53-positive nuclei, normalised",[2]; Library stock concentration: 278 uM,0.0283% (inactive)
same,"p53-positive nuclei, normalised",[2]; Library stock concentration: 1.67 mM,0.0841% (inactive)
same,"p53-positive nuclei, normalised",[2]; [14],-0.00718% (inactive)
same,"p53-positive nuclei, normalised","[2]; measured here: p53 positive nuclei at 24 h, Library stock concentration: 46 uM",-0.153%
same,"p53-positive nuclei, normalised","[2]; measured here: p53 positive nuclei at 24 h, Library stock concentration: 278 uM",-0.218%
same,"p53-positive nuclei, normalised","[2]; measured here: p53 positive nuclei at 24 h, Library stock concentration: 1.67 mM",-0.0911%
same,"p53-positive nuclei, normalised",[2]; [18],-0.218%
O=C(O)C=Cc1ccc(Cn2ccnc2)cc1,"nuclei count, normalised",[1]; [3],111%
same,"nuclei count, normalised",[1]; [4],104%
same,"nuclei count, normalised",[1]; [5],103%
same,"nuclei count, normalised",[1]; [19],103% and 107%
same,"nuclei count, normalised",[1]; [6],108%
same,"nuclei count, normalised",[1]; [7],108%
same,"nuclei count, normalised",[1]; [8],104%
same,"nuclei count, normalised",[1]; [9],103%
same,"nuclei count, normalised",[1]; [20],110% and 99.3%
same,"nuclei count, normalised",[1]; [10],103%
same,"p53-positive nuclei, normalised",[2]; [11],0.0181% (inactive)
same,"p53-positive nuclei, normalised",[2]; [12],0.0683% (inactive)
same,"p53-positive nuclei, normalised",[2]; [13],0.0233% (inactive)
same,"p53-positive nuclei, normalised",[2]; [21],-0.0503% (inactive) and -0.0965% (inactive)
same,"p53-positive nuclei, normalised",[2]; [14],-0.178% (inactive)
same,"p53-positive nuclei, normalised",[2]; [15],0.0685%
same,"p53-positive nuclei, normalised",[2]; [16],0.0107%
same,"p53-positive nuclei, normalised",[2]; [17],0.0098%
same,"p53-positive nuclei, normalised",[2]; [22],-0.252% and -0.232%
same,"p53-positive nuclei, normalised",[2]; [18],-0.12%
